In all, about 5,500 compounds went through this assay and about 2,000 (36%) were called active. Not shown: some 18% with an inconclusive outcome. Rule as the data show it: active = normalized growth mostly below about 0.91 (no sharp cut-off); inconclusive = no clear call, values can overlap the other calls; inactive = mostly above about 0.92. Some of the results follow.
Experiment: chemical genetic growth profiling, strain panel (AID 1159580);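 also: tested at 20 µM; growth read once vehicle control cultures reached saturation at 30 °C; 1 = growth at the plate median or of vehicle wells; lower values mean less growth of the strain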
Details: growth OD

Measured: normalized growth

CC(=O)N[C@@H](CC(C)C)C(=O)O
inactive: S. cerevisiae deletion strains, locus YJR066W, strain TOR1, active compounds read low 1.02 | S. cerevisiae deletion strains, locus YJR075W, strain HOC1, active compounds read low 0.992 | S. cerevisiae deletion strains, locus YKL009W, strain mrt4, active compounds read low 0.962 | S. cerevisiae deletion strains, locus YKL068W, active compounds read low 0.977 | S. cerevisiae deletion strains, locus YKL085W, strain MDH1 (second series), active compounds read low 0.972 | S. cerevisiae deletion strains, locus YKL085W, strain MDH1, active compounds read low 0.972 | S. cerevisiae deletion strains, locus YKL160W, strain elf1, active compounds read low 0.977 | S. cerevisiae deletion strains, locus YKL190W, strain CNB1, active compounds read low 0.987 | S. cerevisiae deletion strains, locus YKR001C, strain vps1, active compounds read low 1 | S. cerevisiae deletion strains, locus YKR026C, strain gcn3, active compounds read low 0.979 | S. cerevisiae deletion strains, locus YKR091W, strain srl3, active compounds read low 1 | S. cerevisiae deletion strains, locus YLL001W, strain dnm1, active compounds read low 0.944 | S. cerevisiae deletion strains, locus YLL026W, active compounds read low 0.985 | S. cerevisiae deletion strains, locus YLL041C, strain sdh2, active compounds read low 0.995 | S. cerevisiae deletion strains, locus YLR027C, strain aat2, active compounds read low 0.992 | S. cerevisiae deletion strains, locus YLR039C, strain RIC1, active compounds read low 0.958 | S. cerevisiae deletion strains, locus YLR058C, strain SHM2, active compounds read low 0.989 | S. cerevisiae deletion strains, locus YLR102C, strain apc9, active compounds read low 0.988 | S. cerevisiae deletion strains, locus YLR113W, strain HOG1, active compounds read low 1.05 | S. cerevisiae deletion strains, locus YLR221C, strain rsa3, active compounds read low 1 | S. cerevisiae deletion strains, locus YLR258W, strain gsy2, active compounds read low 0.997 | S. cerevisiae deletion strains, locus YLR262C, strain YPT6 (second series), active compounds read low 0.983 | S. cerevisiae deletion strains, locus YLR262C, strain YPT6, active compounds read low 0.954 | S. cerevisiae deletion strains, locus YLR268W, strain sec22, active compounds read low 0.985 | S. cerevisiae deletion strains, locus YLR320W, strain mms22, active compounds read low 1.02 | S. cerevisiae deletion strains, locus YLR330W, strain CHS5, active compounds read low 0.972 | S. cerevisiae deletion strains, locus YLR342W, strain FKS1 (second series), active compounds read low 0.973 | S. cerevisiae deletion strains, locus YLR342W, strain FKS1, active compounds read low 0.984 | S. cerevisiae deletion strains, locus YLR357W, strain rsc2, active compounds read low 0.99 | S. cerevisiae deletion strains, locus YLR370C, strain arc18, active compounds read low 0.982 | S. cerevisiae deletion strains, locus YLR371W, strain rom2, active compounds read low 0.982 | S. cerevisiae deletion strains, locus YLR384C, strain iki3, active compounds read low 0.976 | S. cerevisiae deletion strains, locus YLR418C, strain cdc73, active compounds read low 0.978 | S. cerevisiae deletion strains, locus YML016C, strain PPZ1, active compounds read low 0.992 | S. cerevisiae deletion strains, locus YML032C, strain rad52, active compounds read low 1 | S. cerevisiae deletion strains, locus YML120C, strain ndi1, active compounds read low 0.976 | S. cerevisiae deletion strains, locus YML124C, strain tub3, active compounds read low 0.995 | S. cerevisiae deletion strains, locus YMR058W, strain fet3, active compounds read low 0.982 | S. cerevisiae deletion strains, locus YMR078C, strain ctf18, active compounds read low 0.984 | S. cerevisiae deletion strains, locus YMR125W, strain sto1, active compounds read low 0.994 | S. cerevisiae deletion strains, locus YMR129W, active compounds read low 0.998 | S. cerevisiae deletion strains, locus YMR205C, strain PFK2, active compounds read low 0.992 | S. cerevisiae deletion strains, locus YMR223W, strain ubp8, active compounds read low 0.968 | S. cerevisiae deletion strains, locus YMR231W, strain pep5, active compounds read low 0.991 | S. cerevisiae deletion strains, locus YMR263W, strain SAP30, active compounds read low 0.998 | S. cerevisiae deletion strains, locus YMR307W, strain GAS1, active compounds read low 0.982 | S. cerevisiae deletion strains, locus YNL067W, strain RPL9B, active compounds read low 1.03 | S. cerevisiae deletion strains, locus YNL071W, strain lat1, active compounds read low 1.01 | S. cerevisiae deletion strains, locus YNL183C, strain NPR1, active compounds read low 0.958 | S. cerevisiae deletion strains, locus YNL209W, strain ssb2, active compounds read low 0.99 | S. cerevisiae deletion strains, locus YNL233W, strain BNI4, active compounds read low 1.04 | S. cerevisiae deletion strains, locus YNL248C, strain rpa49, active compounds read low 0.989 | S. cerevisiae deletion strains, locus YNL250W, strain rad50, active compounds read low 0.96 | S. cerevisiae deletion strains, locus YNL271C, strain bni1, active compounds read low 0.979 | S. cerevisiae deletion strains, locus YNL298W, strain CLA4, active compounds read low 0.976 | S. cerevisiae deletion strains, locus YNL307C, strain MCK1, active compounds read low 0.991 | S. cerevisiae deletion strains, locus YNL322C, strain KRE1 (second series), active compounds read low 0.991 | S. cerevisiae deletion strains, locus YNR049C, strain mso1, active compounds read low 0.988 | S. cerevisiae deletion strains, locus YNR052C, strain pop2, active compounds read low 0.986 | S. cerevisiae deletion strains, locus YOL006C, strain TOP1, active compounds read low 1.1 | S. cerevisiae deletion strains, locus YOL012C, strain htz1 1.43 | S. cerevisiae deletion strains, locus YOL147C, strain pex11, active compounds read low 0.98 | S. cerevisiae deletion strains, locus YOR001W, strain rrp6, active compounds read low 0.971 | S. cerevisiae deletion strains, locus YOR061W, strain CKA2, active compounds read low 0.986 | S. cerevisiae deletion strains, locus YOR069W, strain VPS5, active compounds read low 0.982 | S. cerevisiae deletion strains, locus YOR070C, strain gyp1, active compounds read low 1 | S. cerevisiae deletion strains, locus YOR080W, strain dia2, active compounds read low 0.982 | S. cerevisiae deletion strains, locus YOR083W, strain WHI5, active compounds read low 0.976 | S. cerevisiae deletion strains, locus YOR106W, strain vam3, active compounds read low 0.974 | S. cerevisiae deletion strains, locus YOR136W, strain idh2, active compounds read low 0.992 | S. cerevisiae deletion strains, locus YOR144C, strain elg1, active compounds read low 0.996 | S. cerevisiae deletion strains, locus YOR184W, strain ser1, active compounds read low 0.983 | S. cerevisiae deletion strains, locus YOR231W, strain MKK1, active compounds read low 1.02 | S. cerevisiae deletion strains, locus YOR265W, strain rbl2, active compounds read low 0.998 | S. cerevisiae deletion strains, locus YOR270C, strain vph1, active compounds read low 0.996 | S. cerevisiae deletion strains, locus YOR290C, strain snf2, active compounds read low 1.01 | S. cerevisiae deletion strains, locus YOR316C, strain cot1, active compounds read low 1 | S. cerevisiae deletion strains, locus YPL051W, strain arl3, active compounds read low 0.992 | S. cerevisiae deletion strains, locus YPL078C, strain atp4, active compounds read low 0.955 | S. cerevisiae deletion strains, locus YPL106C, strain sse1, active compounds read low 0.994 | S. cerevisiae deletion strains, locus YPL240C, strain hsp82, active compounds read low 0.979 | S. cerevisiae deletion strains, locus YPL256C, strain CLN2, active compounds read low 1.04 | S. cerevisiae deletion strains, locus YPR119W, strain clb2, active compounds read low 0.99 | S. cerevisiae deletion strains, locus YPR141C, strain kar3, active compounds read low 0.974 | S. cerevisiae deletion strains, locus YPR163C, strain tif3, active compounds read low 0.977 | S. cerevisiae deletion strains, locus YPR167C, strain met16, active compounds read low 0.985 | S. cerevisiae deletion strains, strain wtn01, active compounds read low 0.991 | S. cerevisiae strains, strain wild type, active compounds read low 0.999
